The values that follow come from PubChem BioAssay (Tox21).

Experiment [1] in a line: Nuclear factor erythroid 2-related factor 2/antioxidant responsive element (Nrf2/ARE) small molecule agonists: luciferase reporter gene qHTS assay in human keratinocytes (AID 1919969). Further: nearly all actives have a fitted effect of over 35% in size.
The nature of experiment [2]: G protein-coupled receptor (GPCR) small molecule agonists, calcium flux assay: HEK293 wild type cell line counter screen (AID 1920065). Summed up:
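Tox21 10K compounds, 15 concentrations each in triplicate, pin-transferred in DMSO onto dye-loaded cells; kinetic read at 480/540 nm for 3 min, 1 s intervals.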
(In general: Calcium assays in cells follow changes in intracellular calcium, usually with a dye or a luminescent sensor.)

A short description of experiment [3]: p53 small molecule agonists, cell-based qHTS assay with human liver microsomes (AID 1963577). Summed up:
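p53RE-bla reporter cells were pre-incubated 5 h at 37 C, then treated with compounds plus human liver microsomes (0.5 mg/mL final) and NADPH (0.5 mg/mL final) for 16 h at 37 C. Beta-lactamase activity was read by LiveBLAzer fluorescence after 2 h at room temperature.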
On the technique in general: Quantitative high-throughput screening tests each substance at several concentrations.

Experiment [4] can be described thus: p53 small molecule agonists, cell-based qHTS assay with rat liver microsomes (AID 1963578). Summed up:
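p53RE-bla cells were exposed to compounds together with rat liver microsomes (0.5 mg/mL final) and NADPH (0.5 mg/mL final) for 16 h at 37 C, then read by LiveBLAzer beta-lactamase fluorescence after 2 h at room temperature.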

A short description of experiment [5]: p53 small molecule agonists, cell-based qHTS assay with human liver microsomes: qHTS cell viability counter screen (AID 1963579). Further: nearly all actives have a fitted effect of over 45% in size. Summed up:
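p53RE-bla cells (4,000/well) were pre-incubated 5 h at 37 C, then given compounds in DMSO plus human liver microsomes (0.5 mg/mL final) and NADPH (0.5 mg/mL final) for 16 h at 37 C. Viability was read by CellTiter-Glo luminescence.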

The nature of experiment [6]: p53 small molecule agonists, cell-based qHTS assay with rat liver microsomes: qHTS cell viability counter screen (AID 1963580). Further: nearly all actives have a fitted effect of over 45% in size. Summed up: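 Counter screen for cytotoxicity under metabolic activation: rat liver microsomes and NADPH, 0.5 mg/mL final each, added with compounds to p53RE-bla HCT-116 cells; 16 h at 37 C, then ATP luminescence read.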
Experiment [7] in a line: p53 small molecule agonists, cell-based qHTS assay: qHTS cell viability counter screen (AID 1963581). Further: nearly all actives have a fitted effect of over 45% in size. Summed up:
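ATP content measured by luminescence in HCT-116 p53RE-bla cells treated 16 h at 37 C, same wells as the reporter screen.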

Experiment [8] in a line: p53 small molecule agonists, cell-based qHTS assay (AID 1963582; active means well fitted activation curve with a large enough effect in the signal ratio in the repeat runs, not every such curve was filed as active; the % refers to the signal ratio). Summed up:
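16 h compound exposure (37 C) of p53 response element–bla cells, preceded by 5 h recovery at 37 C/5% CO2; read-out via LiveBLAzer B/G FRET substrate, 2 h RT, fluorescence intensity.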

The target in experiment [9] is 5-hydroxytryptamine receptor 2A (Homo sapiens) (UniProt P28223). Put plainly: 5-hydroxytryptamine receptor 2A (HTR2A) small molecule antagonists, cell-based qHTS assay (AID 1963586). Further: nearly all actives have a fitted effect of over 45% in size. Summed up:
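CHO cells stably expressing human HTR2A were plated for 18 h at 37 C, then loaded with calcium dye for 1 h. Compounds were preincubated 5 min at room temperature before DOI (4 nM solution) was added. Kinetic fluorescence was read for 3 min.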

Experiment [10] has the same target. Put plainly: 5-hydroxytryptamine receptor 2A (HTR2A) small molecule agonists, cell-based qHTS assay (AID 1963587). Further: nearly all actives have a fitted effect of over 30% in size. Summed up:
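HTR2A-CHO cells, plated 18 h at 37 C/5% CO2, dye-loaded 1 h at 37 C; compounds in DMSO added by pin tool (agonist mode). Intracellular calcium flux read as kinetic fluorescence on FDSS over 2 min at 1 s intervals.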

Experiment [11] concerns the target Muscarinic acetylcholine receptor M1 (Homo sapiens) (UniProt P11229). The experiment is described as follows: Cholinergic receptor muscarinic 1 (CHRM1) small molecule antagonists, cell-based qHTS assay (AID 1963588). Further: nearly all actives have a fitted effect of over 40% in size. Summed up:
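Compounds were tested at 15 concentrations in three independent runs. Dye-loaded CHRM1-CHO cells were exposed 5 min at room temperature before stimulation by acetylcholine added at 50nM. Intracellular calcium was read kinetically on FDSS for 3 min.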

For experiment [12] the target is unchanged. Put plainly: Cholinergic receptor muscarinic 1 (CHRM1) small molecule agonists, cell-based qHTS assay (AID 1963589). Further: nearly all actives have a fitted effect of over 35% in size. Summed up: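 Homogeneous fluorescence calcium flux, agonist mode. Human M1-expressing CHO cells; compound dosed at 15 concentrations, three independent runs; signal sampled every 1 sec.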
Experiment [13] is described as follows: cAMP Responsive Elements (CRE) small molecule agonists, cell-based qHTS assay (AID 1963590). Summed up:
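HEK 293T cells stably bearing CRE-bla were plated at 2,000 cells per well and rested 18 h. Compounds, positive controls or DMSO were added for 3 h at 37 C. LiveBLAzer B/G substrate was then loaded for 2 h at room temperature.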

The nature of experiment [14]: cAMP Responsive Elements (CRE) small molecule antagonists, cell-based qHTS assay (AID 1963591; active means well fitted inhibition curve with a large enough effect in the signal ratio in the repeat runs, not every such curve was filed as active; the % refers to the signal ratio). Summed up: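 First, CRE-bla HEK293T cells settled 18 h at 37 C. Next, compound and 0.25 uM final NKH477 were applied for 3 h. Last, LiveBLAzer B/G substrate was loaded for 2 h at room temperature.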
Experiment [15] has as its target Beta-2 adrenergic receptor (Homo sapiens) (UniProt P07550). The experiment is described as follows: Adrenergic beta2 receptor (ADRB2) small molecule antagonists, cell-based qHTS assay (AID 1963592). Further: series mostly up to about 92 µM; nearly all actives have a fitted effect of over 50% in size. Summed up: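 Assay format: CHO-ADRB2 cells, 18-20hr seeding at 37C/5% CO2, then compound plus 1nM isoproterenol agonist mix for 0.5hr RT. Homogeneous time-resolved fluorescence cAMP detection after 1hr, expressed as 665/615 nm ratio.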

Experiment [16] shares this target. Put plainly: Adrenergic beta2 receptor (ADRB2) small molecule agonists, cell-based qHTS assay (AID 1963593).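 Further: CHO cells stably overexpressing human ADRB2.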 Summed up:
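CHO cells stably over-expressing ADRB2 were plated overnight at 37C, then dosed with compounds plus a stimulation mix containing 100uM IBMX and 25uM Ro-20-1724 for 0.5hr at room temperature. cAMP was measured by HTRF competition, 1hr.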

The target of experiment [17] is D(2) dopamine receptor (Homo sapiens) (UniProt P14416). Put plainly: Dopamine D2 receptor (DRD2) small molecule agonists, cell-based qHTS assay (AID 1963594). Further: nearly all actives have a fitted effect of over 35% in size. Further: potency means the concentration at half of the fitted maximal effect. Summed up: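 HEK293 cells stably expressing DRD2 were cultured 24 h at 37 C, then given Ro20-1724 (0.1 mM final) and compounds for 10 min at room temperature. NKH477 (200nM) was then added for 30 min. cAMP was read by HTRF.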

Experiment [18] has as its target Gonadotropin-releasing hormone receptor (Homo sapiens) (UniProt P30968). The experiment is described as follows: Human gonadotropin-releasing hormone receptor (GnRHR) small molecule agonists, calcium flux assay in GnRHR-HEK293 cells (AID 1920063). Further: nearly all actives have a fitted effect of over 35% in size. Summed up:
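Compounds dissolved in DMSO are pin-transferred onto dye-loaded GnRHR-HEK293 cells, which were seeded 18 h before at 37 C/5% CO2. Calcium signal is read as fluorescence intensity at 1 s intervals for 3 min.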

Experiment [19] has as its target KiSS-1 receptor (Homo sapiens) (UniProt Q969F8). The experiment is described as follows: Human kisspeptin (KISS1R) small molecule agonists, calcium flux assay in KISS1R-HEK293 cells (AID 1920064; active means well fitted activation curve with a large enough effect in the repeat runs). Summed up:
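Cell line: HEK293, stable human KISS1R. Dye loading 1 h at 37 C after 18 h culture. Read: kinetic fluorescence, 480/540 nm, 3 min at 1 s intervals.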

Experiment [20] addresses D(2) dopamine receptor (Homo sapiens) (UniProt P14416). Put plainly: Dopamine D2 receptor (DRD2) small molecule antagonists, cell-based qHTS assay (AID 1963595; active means well fitted inhibition curve with a large enough effect in the signal ratio in the repeat runs, with a control signal flat; the % refers to the signal ratio). Summed up: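 Antagonist mode in DRD2-HEK293 cells: after compound addition with 0.1 mM Ro20-1724, cells received quinpirole (12 nM) and NKH477 (200 nM) for 30 min at room temperature; HTRF cAMP read after 1 h detection.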

Several values for one entry are separate records, joined by “and”; a condition that tells them apart may be missing. Equal entries are not always repeated. Values without a mark were called inactive. Records with an inconclusive call do not appear. Activity calls are given as the source filed them. Unless noted, the call rests on the fitted dose curve.

Gonadotropin-releasing hormone receptor (Homo sapiens), sequence (P30968 whole entry, looked up): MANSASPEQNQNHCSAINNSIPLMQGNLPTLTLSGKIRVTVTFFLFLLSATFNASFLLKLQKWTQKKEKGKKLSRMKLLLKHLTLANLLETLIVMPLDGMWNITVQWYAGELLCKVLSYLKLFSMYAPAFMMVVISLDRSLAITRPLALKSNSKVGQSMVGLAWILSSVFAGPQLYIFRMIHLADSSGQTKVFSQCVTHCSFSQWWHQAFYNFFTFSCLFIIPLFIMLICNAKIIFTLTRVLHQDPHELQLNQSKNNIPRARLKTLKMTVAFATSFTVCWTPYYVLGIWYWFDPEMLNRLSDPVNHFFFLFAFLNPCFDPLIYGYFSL
KiSS-1 receptor (Homo sapiens), sequence (Q969F8 whole entry, looked up): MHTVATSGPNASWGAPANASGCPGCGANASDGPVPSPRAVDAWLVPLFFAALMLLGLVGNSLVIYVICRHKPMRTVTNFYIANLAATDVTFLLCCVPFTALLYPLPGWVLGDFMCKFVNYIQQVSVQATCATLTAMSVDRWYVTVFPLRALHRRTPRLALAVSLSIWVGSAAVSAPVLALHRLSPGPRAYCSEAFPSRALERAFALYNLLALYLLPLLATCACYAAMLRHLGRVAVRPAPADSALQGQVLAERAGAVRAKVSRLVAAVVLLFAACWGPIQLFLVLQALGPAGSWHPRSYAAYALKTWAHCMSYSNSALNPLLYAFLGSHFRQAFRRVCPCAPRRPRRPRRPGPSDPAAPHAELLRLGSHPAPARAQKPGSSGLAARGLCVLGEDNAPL
Muscarinic acetylcholine receptor M1 (Homo sapiens), sequence (P11229 whole entry, looked up): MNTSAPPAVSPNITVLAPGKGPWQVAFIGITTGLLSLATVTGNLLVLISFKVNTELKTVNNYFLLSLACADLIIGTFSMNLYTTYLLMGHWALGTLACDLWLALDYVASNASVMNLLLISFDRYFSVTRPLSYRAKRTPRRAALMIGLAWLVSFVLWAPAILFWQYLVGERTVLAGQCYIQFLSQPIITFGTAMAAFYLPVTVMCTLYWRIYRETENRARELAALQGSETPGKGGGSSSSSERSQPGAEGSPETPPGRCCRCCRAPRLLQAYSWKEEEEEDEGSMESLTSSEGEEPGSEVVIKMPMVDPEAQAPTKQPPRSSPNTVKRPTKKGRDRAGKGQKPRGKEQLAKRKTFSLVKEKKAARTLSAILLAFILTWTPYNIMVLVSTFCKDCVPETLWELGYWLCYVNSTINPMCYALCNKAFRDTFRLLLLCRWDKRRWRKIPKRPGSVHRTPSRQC
Beta-2 adrenergic receptor (Homo sapiens), sequence (P07550 whole entry, looked up): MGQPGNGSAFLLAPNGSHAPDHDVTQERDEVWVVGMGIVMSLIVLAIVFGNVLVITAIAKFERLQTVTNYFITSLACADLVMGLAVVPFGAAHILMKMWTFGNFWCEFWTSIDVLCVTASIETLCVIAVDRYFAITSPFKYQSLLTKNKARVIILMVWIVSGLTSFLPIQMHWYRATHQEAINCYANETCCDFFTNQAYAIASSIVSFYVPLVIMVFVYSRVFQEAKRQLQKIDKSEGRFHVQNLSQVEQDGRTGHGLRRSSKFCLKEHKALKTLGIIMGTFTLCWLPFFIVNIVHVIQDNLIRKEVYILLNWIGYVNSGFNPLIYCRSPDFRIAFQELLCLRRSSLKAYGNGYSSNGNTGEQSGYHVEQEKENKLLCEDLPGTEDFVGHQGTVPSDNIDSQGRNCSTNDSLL
D(2) dopamine receptor (Homo sapiens), sequence (P14416 whole entry, looked up): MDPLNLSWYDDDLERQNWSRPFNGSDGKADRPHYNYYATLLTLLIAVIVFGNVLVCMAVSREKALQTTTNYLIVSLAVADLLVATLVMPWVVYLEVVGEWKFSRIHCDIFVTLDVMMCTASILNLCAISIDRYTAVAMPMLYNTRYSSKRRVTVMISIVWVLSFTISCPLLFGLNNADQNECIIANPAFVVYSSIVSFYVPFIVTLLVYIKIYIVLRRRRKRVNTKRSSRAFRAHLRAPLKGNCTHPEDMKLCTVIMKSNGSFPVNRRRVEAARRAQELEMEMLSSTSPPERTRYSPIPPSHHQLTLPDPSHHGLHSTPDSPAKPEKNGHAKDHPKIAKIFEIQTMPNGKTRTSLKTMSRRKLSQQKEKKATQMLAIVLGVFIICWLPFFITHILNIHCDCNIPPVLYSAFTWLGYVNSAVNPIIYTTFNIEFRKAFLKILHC
5-hydroxytryptamine receptor 2A (Homo sapiens), sequence (P28223 whole entry, looked up): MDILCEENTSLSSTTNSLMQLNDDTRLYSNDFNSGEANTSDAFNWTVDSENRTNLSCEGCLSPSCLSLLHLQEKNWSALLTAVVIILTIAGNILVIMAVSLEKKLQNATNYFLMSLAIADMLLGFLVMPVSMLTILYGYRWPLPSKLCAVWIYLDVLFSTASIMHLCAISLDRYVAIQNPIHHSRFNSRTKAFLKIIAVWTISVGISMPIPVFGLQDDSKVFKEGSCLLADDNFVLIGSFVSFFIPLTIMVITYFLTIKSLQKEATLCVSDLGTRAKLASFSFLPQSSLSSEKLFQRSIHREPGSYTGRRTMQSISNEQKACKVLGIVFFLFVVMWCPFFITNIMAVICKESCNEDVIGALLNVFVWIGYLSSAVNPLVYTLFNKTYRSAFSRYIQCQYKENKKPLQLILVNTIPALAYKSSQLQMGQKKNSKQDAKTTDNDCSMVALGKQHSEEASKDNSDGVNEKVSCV

Turning to `C=C(C)CC(C)(C)C`, the Potency entry in experiment [1], in experiment [2], in [3], in experiment [4], in [5] and in experiment [6] was “inactive” in each case. The Potency entry in experiment [7], in [8], in experiment [9], in [10], in experiment [11] and in experiment [12] was “inactive” throughout. Further, the Potency entry in experiment [13], in experiment [14], in [15], in [16] and in experiment [17] was “inactive” throughout.

Take `CCCC[P+](CCCC)(CCCC)CCCC`: the Potency result in experiment [18], in [19], in experiment [2], in experiment [3], in [4] and in experiment [5] was “inactive” throughout. Also, the Potency result in experiment [6], in experiment [7], in [9], in [10], in experiment [11] and in [12] was “inactive” each time. Besides, the Potency result in experiment [16], in [17] and in [20] was “inactive” in each case.

As to `CC(=O)CC(c1ccccc1)c1c(O)c2ccccc2oc1=O` (stereo not given), the Potency entry in experiment [18], in [19], in experiment [2], in [5], in [6] and in experiment [13] was “inactive” throughout. The Potency entry in experiment [14], in experiment [15], in experiment [16] and in experiment [20] was “inactive” each time.

In the case of `CC(COc1ccccc1)N(CCCl)Cc1ccccc1` (stereo not given), the Potency entry in experiment [18], in experiment [19], in [2], in [3], in [4] and in experiment [5] was “inactive” in each case. For the same compound, the Potency entry in experiment [6], in experiment [8], in [10], in [11], in [12] and in experiment [13] was “inactive” throughout. Also, the Potency entry in experiment [14], in experiment [15], in experiment [16] and in [20] was “inactive” each time. The Potency in [17] is 13.2 µM (active) and 7.22 µM (active).

For the compound `CCCCOC(=O)c1ccc(O)cc1`, the Potency result in [18], in experiment [19], in experiment [3], in experiment [4], in experiment [5] and in experiment [6] was “inactive” throughout. Moreover, the Potency entry in [7], in experiment [8], in [9], in [10], in experiment [11] and in experiment [12] was “inactive” throughout. The Potency result in [13], in experiment [14], in [15], in experiment [17] and in experiment [20] was “inactive” throughout.

With `CCc1cc(C(N)=S)ccn1`, the Potency result in experiment [18], in experiment [19], in [2], in experiment [3], in experiment [4] and in [5] was “inactive” throughout. Also, the Potency entry in experiment [7], in experiment [8], in experiment [9], in experiment [10], in [11] and in experiment [12] was “inactive” throughout. Besides, the Potency result in experiment [13], in experiment [14], in experiment [15], in [16], in experiment [17] and in [20] was “inactive” in each case.

For the compound `CCCCOC(=O)CCCCCCCCC(=O)OCCCC`, the Potency result in experiment [18], in experiment [2], in experiment [3], in [4], in experiment [5] and in experiment [6] was “inactive” in each case. Besides, the Potency result in experiment [7], in experiment [8], in experiment [9], in experiment [10], in [11] and in experiment [12] was “inactive” throughout. Moreover, the Potency entry in experiment [13], in experiment [14], in experiment [15], in experiment [17] and in experiment [20] was “inactive” throughout.

Turning to `O=C(O)CC(O)C(=O)O` (stereo not given), the Potency result in experiment [1], in [18], in experiment [19], in experiment [2], in experiment [3] and in [4] was “inactive” in each case. In addition, the Potency entry in [5], in experiment [6], in experiment [7], in experiment [8], in experiment [9] and in [10] was “inactive” throughout. Further, the Potency result in experiment [11], in experiment [12], in experiment [13], in experiment [14], in experiment [15] and in [16] was “inactive” each time. Besides, the Potency entry in experiment [17] and in experiment [20] was “inactive” throughout.

As to `Cc1cccc(C)c1`, the Potency result in experiment [18], in experiment [19], in [2], in [5], in experiment [6] and in [7] was “inactive” each time. For the same compound, the Potency entry in experiment [9], in [10], in experiment [12], in [13], in experiment [14] and in [15] was “inactive” each time. Further, the Potency entry in experiment [16] and in experiment [17] was “inactive” in each case.
